Measurements taken from PubChem BioAssay AID463173 (ICCB-Longwood Screening Facility, Harvard Medical School, 2010).
Screen size: about 52,000 compounds; about 4,300 (8.3%) were called active. No stated cut-off is given here; in the data, active means survival mostly below about 52% (no sharp cut-off); inactive means mostly above about 56%. This excerpt belongs to a sample that is enriched for actives.

test system: DeltatarO mutant; test: S. aureus survival, RN4220 and DeltatarO strains – OD600, teichoic acid synthesis inhibitors, primary screen (AID 463173); conditions: S. aureus RN4220 wild type/DeltatarO growth, OD600, 18 h, stronger effect = lower value, screened at 18.75 µg/mL (by protocol)

Compound | survival
CCc1cccc(NC(=O)CCNS(=O)(=O)c2cccc3nonc23)c1 | 97% (inactive)
CCOC(=O)c1c(Nc2ccc(C)c(C)c2)nnc(-c2ccccc2)c1-c1ccccc1 | -5% (active)
CC1Cc2ccccc2N1C(=O)CSc1nnc(-c2cccc(Cl)c2)o1 (centres undefined) | 34% (active)
CCN(CC)S(=O)(=O)c1ccc2c(c1)c(=O)c(C(=O)NCc1ccccc1OC)cn2C | 71% (inactive)
Cc1ccsc1CCN1C(=O)N(c2ccccc2)C(=O)C1CC(=O)Nc1ccc(F)cc1 (centres undefined) | 114% (inactive)
COc1ccc2c(c1)c1c(c(=O)n(Cc3ccccc3)c(=O)n1CC(=O)Nc1c(C)cccc1C)n2C | 72% (inactive)
CCOc1ccc(NC(=O)c2cc(S(=O)(=O)N3CCOCC3)ccc2F)cc1 | 89% (inactive)
Cc1cccn2c(=O)c3cc(C(=O)NCC(C)C)sc3nc12 | 63% (active)
COc1ccc(Cn2c(CO)cnc2SCc2ccc(F)cc2)cc1 | 17% (active)
O=C(NCc1cccs1)c1nn(-c2ccccc2)nc1CO | 84% (inactive)
CCOC(=O)CNC(=O)Nc1cc(C(=O)NCc2ccc(C(C)C)cc2)ccc1N1CCCC1 | 93% (inactive)
COc1ccc(CC(NC(C)=O)C(=O)N2CCN(C(=O)Nc3ccc(C#N)cc3)CC2)cc1 (centres undefined) | 99% (inactive)
CCCSc1nc(=O)c2c(n1C)NC(=O)CC2c1cccc(F)c1F (centres undefined) | 54% (active)
COc1ccc(NC(=O)c2ccco2)cc1NC(=O)c1cccc(F)c1 | 89% (inactive)
COc1cccc(N2CCN(C(=O)C3CCC(CNS(=O)(=O)c4ccc(Br)s4)CC3)CC2)c1 (centres undefined) | 78% (inactive)
CCc1nc2ccccc2n1CC(C)C(=O)O (centres undefined) | 96% (inactive)
CCOC(=O)c1cc2c(=O)n3ccccc3nc2n(CCOC)c1=NC(=O)c1cc2ccccc2o1 | 58% (inactive)
CCOC(=O)c1c(C)n(-c2ccccc2)c2ccc(OC(=O)c3cccc(C)c3)cc12 | 63% (inactive)
COc1ccc(OC)c(-c2cc(C(=O)NCCc3ccccc3)c3c(-c4ccc(C)cc4)[nH]nc3n2)c1 | 67% (inactive)
COc1ccc(CN(C(=O)c2ccc(OCC(C)C)cc2)C2CCS(=O)(=O)C2)cc1 (centres undefined) | 93% (inactive)
O=S(=O)(NCC(c1ccco1)S(=O)(=O)c1cccs1)c1ccc(F)c(C(F)(F)F)c1 (centres undefined) | 37% (active)
CCN1CC=C2C(C#N)=C(N)C(C#N)(C#N)C(c3ccc(OC)c4ccccc34)C2C1 (centres undefined) | 108% (inactive)
N#C/C(=C/Nc1cccc2ccccc12)c1nc2ccccc2o1 | 54% (inactive)

Compound | survival
CCOC(=O)c1cnc2c(ccc3ccccc32)c1Nc1cccc(OC)c1 | 29% (active)
CN(C)c1ccc(-c2nc(-c3ccccn3)no2)cc1[N+](=O)[O-] | 42% (active)
CCOc1ccc(NC(=O)Cn2c(CCC(=O)O)ccc2-c2ccc(C)cc2)cc1 | 65% (inactive)
CN(C)S(=O)(=O)Nc1ccc(-c2cn3ccsc3n2)cc1 | 55% (inactive)
CCOC(=O)c1cccc(NC(=O)NCc2cccn2Cc2ccccc2)c1 | 119% (inactive)
CC1=C(C(=O)OC2CCCCCC2)C(c2c(Cl)cccc2Cl)CC(=O)N1 (centres undefined) | 32% (active)
Cc1ccc(C)c(-c2nc(Cn3c(=O)cc(-c4ccccc4)c4c(C)nn(C)c43)c(C)o2)c1 | 130% (inactive)
COc1cccc(CNC(=O)CSC2=Nc3ccccc3N=C(c3ccc(F)cc3)C2)c1 | 117% (inactive)
Cc1ccc(-n2ncc3c(=O)n(Cc4ccccc4C)cnc32)cc1C | 127% (inactive)
C=Cc1ccc(Cn2c(C(=O)OC)cc3sc(C)cc32)cc1 | 27% (active)
COc1ccc(NC(=O)c2ccco2)cc1NC(=O)c1cc(OC)c(OC)c(OC)c1 | 71% (inactive)
CCOc1ccc(NC(=O)CCS(=O)(=O)c2ccc3nc(C)sc3c2)cc1 | 55% (inactive)
Cc1ccccc1C(=O)Oc1c(Sc2ccccc2)c(C)nn1C(C)(C)C | 21% (active)
COC(=O)c1cc2sccc2n1Cc1nc(-c2cccc(Br)c2)oc1C | 70% (inactive)
Cc1ccc(-n2nc3ccc(NC(=O)Cc4ccc(Cl)cc4)cc3n2)cc1 | 79% (inactive)
COC(=O)c1c(NC(=O)c2nc(SCc3ccccc3C)ncc2Cl)sc2c1CCCC2 | 111% (inactive)
CCOc1ccc(NC(=O)CSc2ncc(S(=O)(=O)c3ccc(F)c(C)c3)c(=O)[nH]2)cc1 | 58% (inactive)
COc1ccccc1CNC(=O)c1cc(S(=O)(=O)N2CCCCCC2)cn1C | 113% (inactive)
O=C1CC(c2ccccc2)Cc2[nH]c(=O)c(-c3nc(-c4ccc(F)cc4)cs3)cc21 (centres undefined) | 154% (inactive)
CCN(CCCNC(=O)c1cc2c(=O)n(CC)c3ccccc3c2s1)c1ccccc1 | 47% (active)
Cc1ccc(-c2nn(-c3ccc(F)cc3)c3c2cnc2cc(F)c(F)cc23)cc1 | 82% (inactive)
NC(CSC1CCCCO1)C(=O)O (centres undefined) | 73% (inactive)
COc1cccc(N2CCN(S(=O)(=O)c3ccc4[nH]c5c(c4c3)CCCC5)CC2)c1 | 84% (inactive)

Compound | survival
CCCCNC(=O)c1ccc2c(c1)ncn2-c1cc(OC)ccc1OC | 112% (inactive)
N#C/C(=C\c1ccccc1F)c1nc2ccccc2c(=O)[nH]1 | 66% (inactive)
CCOC(=O)c1c(-c2ccccc2)csc1NC(=O)c1cc(-c2cccc(OC)c2)on1 | 43% (active)
CC(=O)c1c(C)n(-c2cccc(C)c2)c2ccc(OC(=O)COc3ccccc3)cc12 | 70% (inactive)
CCc1ccc(C2c3c(-c4cc(C)ccc4O)n[nH]c3C(=O)N2Cc2cccnc2)cc1 (centres undefined) | 61% (inactive)
CC(C)Oc1ccc(CSCCN)cc1 | 90% (inactive)
COc1cc(NS(=O)(=O)c2ccc3c(c2)CCCN3C(C)=O)cc(OC)c1OC | 89% (inactive)
O=S(=O)(c1ccc2nc(N3CCN(c4cccc(Cl)c4)CC3)ccc2c1)N1CCCCC1 | 81% (inactive)
CCCNC(=O)CSc1nc2nc(C)c(Cc3ccccc3Cl)c(C)n2n1 | 60% (inactive)
CCOc1ccc(CNC(=O)c2cccc(NC(=O)N3CCSc4ncccc43)c2)cc1OC | 92% (inactive)
Cc1nn(C)c2c1c(C(F)(F)F)cc(=O)n2CC(=O)NCc1ccccc1Cl | 80% (inactive)
COc1ccc(S(=O)(=O)N(Cc2nc(-c3ccc(C)cc3)no2)C2CCCCC2)cc1 | 63% (inactive)
COc1cccc2c1cc1c(=O)n(CC(=O)N3CCN(c4cc(Cl)ccc4C)CC3)nc(C)n12 | 74% (inactive)
COc1ccc(-c2cn3c(n2)sc2cc(C(=O)NCc4ccccc4)ccc23)cc1 | 63% (inactive)
Cc1ccc(N(CC(=O)N2CCN(c3cccc(Cl)c3)CC2)S(=O)(=O)c2c(C)noc2C)cc1 | 73% (inactive)
COc1cccc(NC(=O)CSc2nc3c([nH]c4ccccc43)c(=O)n2-c2ccccc2)c1 | 76% (inactive)
COc1ccc(CC(CC(=O)O)C(=O)NCc2ccccc2)cc1 (centres undefined) | 81% (inactive)
Cc1ccc(Nc2cc(=O)[nH]c(=O)[nH]2)cc1C | 72% (inactive)
COc1cccc(CCNC(=O)Cn2c(-c3cccs3)cc3ccccc32)c1 | 70% (inactive)
Cc1ccc(NS(=O)(=O)c2ccc3c(c2)NC(=O)CCS3)cc1C | 79% (inactive)
O=C(CSc1nnc(NC(=O)NC2CCCCC2)s1)Nc1ccccc1F | 79% (inactive)
CN1CCN(CCNC(=O)c2cnn(-c3ccc(Cl)cc3)c2C2CCN(C(=O)OC(C)(C)C)CC2)CC1 | 69% (inactive)
COc1ccc(C2C(=O)N(C3CCC(C)CC3)CC(=O)N2CCC2=CCCCC2)cc1OC (centres undefined) | -1% (active)
